Experimental data reported in the supplement of paper PMC3334620.
The full ranking holds about 33,000 sequences; the median of “E-score (-0.5 to 0.5)” is about -0.056, and the highest 2% start at about 0.38. This is one part of a sample in which the highest values are shown more often than they occur.

target: Stb4 (UniProt P50104); experiment: PBM E-score (8-mer binding enrichment) (E-score (-0.5 to 0.5)); higher = stronger / more preferred TF binding; settings: protein concentration: 200 nM; construct: GST-DNA-binding domain
Chain of UniProt P50104 (P50104 whole entry, the tested form may be a part): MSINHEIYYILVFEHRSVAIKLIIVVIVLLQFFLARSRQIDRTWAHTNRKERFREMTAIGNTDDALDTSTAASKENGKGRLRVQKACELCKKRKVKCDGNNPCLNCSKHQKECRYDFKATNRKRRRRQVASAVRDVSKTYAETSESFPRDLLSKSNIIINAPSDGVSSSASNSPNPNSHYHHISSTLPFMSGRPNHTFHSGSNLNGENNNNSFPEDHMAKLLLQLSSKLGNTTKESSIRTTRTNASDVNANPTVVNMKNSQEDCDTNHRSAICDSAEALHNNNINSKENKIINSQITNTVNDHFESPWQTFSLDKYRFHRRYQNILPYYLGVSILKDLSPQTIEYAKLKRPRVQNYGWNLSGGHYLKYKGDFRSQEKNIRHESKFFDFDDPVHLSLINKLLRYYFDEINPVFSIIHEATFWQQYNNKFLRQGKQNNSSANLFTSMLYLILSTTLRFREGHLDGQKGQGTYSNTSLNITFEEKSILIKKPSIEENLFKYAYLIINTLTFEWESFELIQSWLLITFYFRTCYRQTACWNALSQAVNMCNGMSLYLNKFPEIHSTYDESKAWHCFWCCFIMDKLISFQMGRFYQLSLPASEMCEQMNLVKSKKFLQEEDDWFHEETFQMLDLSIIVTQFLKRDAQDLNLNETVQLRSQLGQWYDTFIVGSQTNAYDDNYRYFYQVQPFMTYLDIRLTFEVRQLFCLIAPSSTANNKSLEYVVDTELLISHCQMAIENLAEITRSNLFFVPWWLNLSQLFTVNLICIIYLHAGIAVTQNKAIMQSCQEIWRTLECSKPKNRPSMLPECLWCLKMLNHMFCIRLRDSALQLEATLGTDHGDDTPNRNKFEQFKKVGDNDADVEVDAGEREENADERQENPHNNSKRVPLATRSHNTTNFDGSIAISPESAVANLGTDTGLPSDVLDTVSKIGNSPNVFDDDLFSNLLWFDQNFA
Outline: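 Universal all-10-mer Agilent arrays, fresh or stripped once, were converted to double-stranded form by primer extension. GST-tagged yeast transcription factors from PURExpress in vitro transcription/translation, full-length or DNA-binding domain only, were applied at about 100-200 nM and detected with fluorescent anti-GST. After masliner normalisation, the Universal PBM Analysis Suite scored each ungapped eight-base word together with its reverse complement by E-score.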

Sequence | PBM E-score
ATATTCCA | 0.0331
ACTTCGCG | 0.116
ACGCAAAT | -0.00753
TCGAAAAA | -0.00854
GGCTCGGA | 0.466
GGACCCCA | -0.0727
CCCAGTGC | -0.0453
ACCCGAAC | 0.463
AACTTGGG | 0.0814
CTCGGAAA | 0.479
AGCCATTA | 0.0954
GTTCCTTA | 0.0117
CAGGCTCG | 0.08
ACGGATAA | 0.416
CCCTCGCC | -0.217
GCCGGAGC | 0.283
GCATGAAA | -0.101
CCCGTCGG | 0.386
ATATTCCC | 0.32
CTGAACAA | -0.0548
ACCGAGTC | 0.244
ATCTTCGC | 0.016
GTCCTCGA | -0.228
GCGCAAAC | -0.0362
AATGAGGC | -0.312
ACAGCCGG | 0.35

Sequence | PBM E-score
CCCTTCGA | -0.0805
CCCCGAGA | 0.326
GCCGAATA | 0.427
AACCGAGG | 0.355
ATTGATCG | 0.0261
AGGGCTCA | -0.326
CACCCGGA | 0.358
CACGAAAG | -0.148
ACTCTCGC | -0.0541
AGTTCCCA | -0.0388
ATCCGATA | 0.448
CATCACCC | 0.123
CCGAGGCC | 0.436
GATTCGGA | 0.43
CCCGGATA | 0.429
CACATCCA | -0.0807
GAGCATCA | -0.181
AGTCAGCC | -0.161
AGGACCCC | -0.0529
AGTTCGTA | 0.0255
AACCTCGT | -0.062
AGGAACTC | -0.0879
CAGTGTGG | -0.271
CCCGCCAG | 0.0645
ACCGAGGC | 0.302
GATCCGCC | 0.273

Sequence | PBM E-score
CAAGCCGA | 0.297
ATTTTCGG | 0.423
CTCTGAAC | -0.174
CATTTCCG | 0.421
AGTCGGAT | 0.429
AAGCCGAT | 0.299
GGTCGGAA | 0.439
CTTTCGAC | -0.172
CGTCCTGA | -0.249
GACGCGAC | -0.068
CCATCCGA | 0.453
ACGAAAAG | -0.23
ATCTCTAA | 0.0304
GTGTAAAA | -0.0759
AGTTTCCA | -0.103
ACAAGAAC | 0.101
ACGAGACG | 0.0568
GCATAGCC | -0.0533
CCGAGGTA | 0.401
TCCAGTCA | -0.0411
ACGAGGTA | -0.0352
ACCGAAGG | 0.243
CGTGCCCA | 0.00213
CCGAAAGC | 0.377
GTCACCAC | -0.103
ATATCGGG | 0.306

Sequence | PBM E-score
CGCGAGCG | -0.016
GTTGGAAA | 0.0285
ACAGACCT | 0.00106
ACGATACG | -0.314
CACGGCTA | 0.299
GACGAGCC | -0.0685
CTCCCGGA | 0.329
CGGAAGCA | 0.435
CCCCGAGG | 0.375
CATAGTGG | -0.102
ACGAGGTC | -0.278
AAATCTAT | -0.00166
CATCCGCC | 0.4
CGTTACTC | -0.0977
AGGCGAAT | -0.189
CCGAACGC | 0.415
CTGATCCA | -0.0972
CAACCGAA | 0.289
CATTCTTC | -0.0802
CTGAACCA | -0.197
CACTCGGG | 0.371
GAACAGGA | -0.0169
CTCCCGAC | 0.33
AAGCCAAG | -0.0879
AGGATATC | 0.0132
CGCCCGGA | 0.328

Sequence | PBM E-score
CGGGAACA | 0.374
ACGCCAGG | -0.0466
ATCAGCAC | -0.139
GCCCTGCC | 0.0895
AGTTAAAA | 0.045
CAGTCGGA | 0.316
AAGCCGAA | 0.407
ATTCTCGA | -0.194
CTGTGGGA | -0.145
AAACCCGT | -0.00663
ATTCCGTA | 0.265
CCCAATCC | 0.0104
GCCAATAA | 0.0672
TCAGCCGA | 0.385
GTTTCGAA | -0.145
ATCGGATC | 0.43
ACACTGAG | -0.128
GTGGGAAC | -0.102
ACCCGATC | 0.333
ACGGACGC | -0.0449
CGAGATGC | 0.0535
CTCGGGGA | 0.349
CTGCGAAC | -0.298
ACCGAAGA | 0.359
CCCCCGGA | 0.176
ACCCGACA | 0.402

Sequence | PBM E-score
GGGTCGAA | 0.0324
GTCCGATA | 0.22
GGTTCCGA | 0.468
CTCGGAGC | 0.395
ATCCGATC | 0.428
ATCCGGTA | 0.322
CCCGAGGC | 0.388
AATGGTTG | 0.02
ACATCCCA | -0.0846
ATCGAGAA | -0.157
TTAGACAA | -0.0136
GATTCAGA | -0.121
ATCCCGGC | 0.323
ACGAGCAA | -0.0941
CCGAGGCA | 0.396
GGGATCTA | 0.0821
GGGAACGA | 0.0562
AGGAATCA | -0.00647
GCAAGTAA | -0.0627
ACTACCCG | 0.401
ATGCTGAG | -0.229
ACCACCAA | 0.031
AACATTCA | -0.00804
AGTTCCCC | 0.138
CGAGCACC | 0.204
TATCCAAA | -0.184

Sequence | PBM E-score
ACCCGAGC | 0.468
CCGAGGGC | 0.431
AACTCCGT | 0.206
ACCCGCTA | 0.151
CCGAGCCG | 0.468
ATTTCCGA | 0.47
GTACGCCA | -0.109
ACTTCGGG | 0.407
GGGAAACA | 0.175
ACATCCGG | 0.447
ACTTCGCA | -0.156
GGGATAAC | 0.0907
ATCGGCGA | 0.226
ATTCGGCA | 0.438
CCGGGACA | 0.326
ACCCGGAT | 0.374
AGTCTCGG | 0.39
AGGCAGAC | -0.1
ACTTCCGC | 0.379
AATGTCCC | 0.169
ACGCTCCA | -0.0409
ACGAGACC | -0.0429
AAAAGGGC | -0.141
TATGACGA | -0.111
GATTCCGC | 0.222
AGTTCCGC | 0.324

Sequence | PBM E-score
CTAGCCGC | 0.21
CATCAACC | 0.00345
GCGGATCC | 0.301
ATTAGTAA | 0.076
CGCTAGAA | -0.154
ATCGGAAG | 0.433
CATCCCGG | 0.342
GCATCCTA | -0.163
ATACCCGG | 0.391
CTGCCAAC | -0.1
CACTCTTC | -0.0762
ACCCCTAT | -0.143
AAGCTCGA | 0.0225
ACCCCGAC | 0.248
TCCGAAGA | 0.458
CGCCTTTC | -0.0815
CTTCCGGC | 0.392
CCCGGAAG | 0.417
ATAACCGC | 0.0841
CGGAACCA | 0.41
ATTATCCC | 0.0679
AACCCGAA | 0.387
GATAAGAC | 0.0398
AGGATAAA | -0.0635
CGGACCGC | 0.29
AGAGCTCT | -0.0781

Sequence | PBM E-score
TTGCACAA | -0.231
CGCTCGGC | 0.412
CGAGTCTC | 0.0605
ATCTTGTA | -0.0999
ATTGACGA | -0.138
ACCATACC | 0.044
CATTCGCC | -0.0759
AGCCGGAG | 0.379
CGATCGCC | 0.0955
CCCCATCA | -0.137
AGCATCAA | -0.15
GGGGCCGA | 0.174
GACGGGTA | 0.267
ACCCCGTC | 0.167
ATTCGGCG | 0.333
ATGTAGCC | 0.136
ATCTACCA | -0.135
AGAGCCGA | 0.39
ATGCGAGC | -0.123
CACCGGAG | 0.125
CATGCCGA | 0.353
CAGCTTTC | -0.0811
CGGGTAAC | 0.393
CAGCCGCG | 0.151
ACGAATCC | 0.009
AGTTCGCA | -0.158

Sequence | PBM E-score
CACTCGTC | 0.0228
AGGATGAA | -0.0759
AGCGCTCA | -0.191
CAGCTAGC | -0.0222
AGCTCGGG | 0.443
GCCACCGC | -0.0977
AGGAACAG | -0.243
ACTCTCCT | -0.272
TGATTGCA | -0.0923
CTTTCCAC | 0.0376
CCGAACCA | 0.356
GATGCCGA | 0.411
CAGCCGAA | 0.392
AAGAGGTG | -0.0351
AACGGATG | 0.304
AAGATTTA | 0.0925
AGTTCCCG | 0.396
GCGGCTAA | 0.287
CCTCGCTA | -0.29
GTCATTTA | -0.171
ACTTTTCG | 0.0867
CGGAACGA | 0.399
CCGGATCC | 0.395
CTACGGAA | 0.222
CGCGACTC | -0.0117
TCCGACCA | 0.388

Sequence | PBM E-score
TAAGTTGA | -0.103
ATCGGCGC | 0.205
AGCATTTC | -0.0674
TACATCCA | -0.202
AGTGCGAC | 0.0915
CTCGGAAC | 0.485
CAGAACTA | -0.0215
ATGTTCGC | -0.118
AGGTTCGG | 0.403
CTCGGTAC | 0.383
AAGCTAGG | 0.0266
TATTTTGA | -0.151
GGACGGAA | 0.328
GACCCCGA | 0.288
AGTCGGGA | 0.362
CGTTGGAG | -0.232
ATACCCGC | 0.328
ACGGTGTC | 0.0812
CCGGATTA | 0.319
GAGTACTC | -0.00922
ACTTCGGC | 0.392
CCGGTCCA | 0.0504
CGTGTTTA | -0.00808
ACGGCAGA | 0.156
GAGGAGGA | -0.152
CTAGCCAC | -0.287

Sequence | PBM E-score
CGGAAGTA | 0.419
ACTTCCCG | 0.354
ATAGCCGA | 0.442
AATCCCGA | 0.431
GTACCCGA | 0.437
GGAAGTGA | 0.245
ATTGTAGA | -0.132
TCCCGACA | 0.355
ACGAAAAA | -0.189
GTTCCCCA | -0.244
CTACGAGC | -0.133
GGTGCCTA | -0.0355
ACATTGGA | -0.177
AGTCACAA | -0.173
CACGGATG | 0.338
ACGTCGGG | 0.349
ATCTCGAA | -0.0183
CCGATCCG | 0.445
ATGCTGTC | -0.134
CACCTCGG | 0.393
ATCGGAAT | 0.434
ACCAGCCA | -0.0271
CGTCCCAA | -0.155
TCTCCGCA | 0.147
AATTGAAG | -0.06
AGCCGACT | 0.261

Sequence | PBM E-score
GATCGGGC | 0.22
CGTTCGGA | 0.465
ACTACCCA | -0.261
CAAAGCAA | -0.0355
ACTTTCCG | 0.383
AGGGAATA | 0.0561
AGCGGATA | 0.386
CGGGTAGC | 0.37
ACCGGAGG | 0.228
ACGTCGGC | 0.307
TAAATGGA | -0.104
CTTAAAAA | -0.232
AGCCGACG | 0.353
AAGGACTC | 0.127
TCCAACCA | -0.117
ATTCCGTG | 0.363
CGACTTGA | -0.0925
ACAGCCGC | 0.105
CATCCGCG | 0.285
CTGCTAGC | -0.23
AGTTCACA | -0.153
AGCTCGTA | -0.189
ATATGGCG | 0.0558
CCGGCCCA | 0.17
CACCGAGC | 0.295
CCCGAACA | 0.393

Sequence | PBM E-score
AATCGGCT | 0.344
CCGAACTC | 0.374
GGCAGTGA | 0.0105
CTAACGTA | -0.201
CGGTAGAG | 0.112
TCCGGAAA | 0.439
ACGAAACC | -0.0179
CCCAGACG | -0.17
TCACGGAA | 0.389
ATGTTCCA | -0.0991
AAAGCTCA | -0.202
TTCCACAA | 0.0123
TCTCCAAA | -0.144
CGTGACTA | -0.158
GACGGAGA | 0.187
